In all, about 310,000 compounds went through this assay and about 14,000 (4.5%) showed an effect of 50% or more. The effect is printed as a negative number. The sample holds strong results, similar compounds and a random draw of the others, so the mix is not that of the screen.
The compounds below were run against human ether-à-go-go-related gene (hERG) potassium channel (human, UniProt Q12809) (assay: primary screen, population patch clamp on CHO cells stably expressing hERG; higher = less effect of the substance).
human ether-à-go-go-related gene (hERG) potassium channel, sequence (Q12809 whole entry, looked up): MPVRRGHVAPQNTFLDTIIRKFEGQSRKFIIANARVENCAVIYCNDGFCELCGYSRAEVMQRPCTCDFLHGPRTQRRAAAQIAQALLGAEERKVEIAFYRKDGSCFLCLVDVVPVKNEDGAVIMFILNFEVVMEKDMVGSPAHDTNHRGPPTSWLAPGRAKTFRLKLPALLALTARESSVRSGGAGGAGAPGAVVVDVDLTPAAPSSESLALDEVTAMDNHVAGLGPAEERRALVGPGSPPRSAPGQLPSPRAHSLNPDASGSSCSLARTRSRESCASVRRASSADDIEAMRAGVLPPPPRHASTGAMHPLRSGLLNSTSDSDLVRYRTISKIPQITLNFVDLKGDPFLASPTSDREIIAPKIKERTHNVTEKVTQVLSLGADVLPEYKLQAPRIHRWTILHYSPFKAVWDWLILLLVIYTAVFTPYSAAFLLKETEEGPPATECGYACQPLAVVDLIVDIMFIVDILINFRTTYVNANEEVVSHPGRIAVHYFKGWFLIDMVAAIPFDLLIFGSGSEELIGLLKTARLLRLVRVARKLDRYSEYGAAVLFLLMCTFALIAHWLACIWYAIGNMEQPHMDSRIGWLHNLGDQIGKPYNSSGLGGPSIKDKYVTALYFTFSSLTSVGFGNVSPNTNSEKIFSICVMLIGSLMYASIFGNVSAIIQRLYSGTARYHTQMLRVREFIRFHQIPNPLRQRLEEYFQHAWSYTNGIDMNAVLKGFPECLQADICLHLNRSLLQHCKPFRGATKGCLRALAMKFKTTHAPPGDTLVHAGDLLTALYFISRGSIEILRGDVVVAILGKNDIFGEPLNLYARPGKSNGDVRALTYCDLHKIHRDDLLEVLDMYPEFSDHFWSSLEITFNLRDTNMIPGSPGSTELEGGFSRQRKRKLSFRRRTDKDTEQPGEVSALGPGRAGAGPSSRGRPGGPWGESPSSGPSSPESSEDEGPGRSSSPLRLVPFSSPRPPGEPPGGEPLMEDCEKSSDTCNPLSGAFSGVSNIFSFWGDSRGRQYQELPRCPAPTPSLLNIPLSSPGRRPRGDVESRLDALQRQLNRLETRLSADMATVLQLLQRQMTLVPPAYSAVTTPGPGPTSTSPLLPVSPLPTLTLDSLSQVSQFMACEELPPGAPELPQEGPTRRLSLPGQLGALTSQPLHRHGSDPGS
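Also: peak tail current of the secondary pulse compared with the same well before compound.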

Structure (SMILES) | hERG current change (%, negative = inhibition) at 10uM [%]
CN(Cc1ccc(F)cc1Cl)S(=O)(=O)c1cccs1 | -62
O=C(Nc1ccccc1N1CCN(C(=O)c2ccc(Cl)cc2)CC1)c1cccc(F)c1 | -78.9
COc1ccccc1C(=O)NCC(=O)N=Nc1c(O)n(C(C)C)c2ccccc12 | -7.32
COC(=O)c1cc2oc(C)cc2n1CC(=O)N(C)c1ccccc1 | 5.36
CC1Sc2ccc(S(=O)(=O)N3CCN(c4cccc(Cl)c4)CC3)cc2NC1=O (centres unmarked) | 9.32
C[C@H]1CN(Cc2ccccc2)C(=O)[C@@H]1CC(=O)NCc1ccccc1 | 1.31
Cc1c(NC(=O)COC(=O)c2cc(-c3ccc(-c4ccccc4)cc3)nc3ccccc23)c(=O)n(-c2ccccc2)n1C | 28.4
Cc1cccc(N2C(=O)CC(NNc3nc4ccccc4s3)C2=O)c1 (centres unmarked) | 10.6
O=C(NCC1CCCO1)c1ccc(S(=O)(=O)N2CCC(c3nc4ccc(Cl)cc4[nH]3)CC2)cc1 (centres unmarked) | -18
COc1ccccc1N1CCN(S(=O)(=O)CCNC(=O)C2CCCCC2)CC1 | -20.7
Cc1nc2ncnn2c(C)c1CCC(=O)N1CCOCC1 | 1.89
O=C(COc1ccccc1)N1CCN(C/C=C/c2ccccc2)CC1 | -58.1
O=C(OCC1OC(n2cc(Br)c(=O)[nH]c2=O)C(Br)C1O)c1ccccc1 (centres unmarked) | 8.3
Cn1c(OCc2cccnc2)nc2c1c(=O)n(Cc1ccc(Cl)cc1)c(=O)n2C | -51.1
COc1ccc(CNC(=O)C(C#N)c2nc3ccccc3nc2N2CCCC2)cc1 (centres unmarked) | 10.1
CCOC(=O)C1=C(CSc2n[nH]c(N)n2)NC(=O)NC1C (centres unmarked) | 3.79
O=C(Nc1ccccc1Oc1ccccc1)C1CC1 | 12.2
O=c1c2c(-c3ccc(Cl)cc3)csc2nc2n1CCC2 | -28.9
Nc1ccccc1-[n+]1c(-c2ccccc2)cc(-c2ccccc2)cc1-c1ccccc1.[O-][Cl+3]([O-])([O-])[O-] | -50.9
Cc1ccc(-n2c(=O)cc(N3CC(C)CC(C)C3)[nH]c2=O)cc1 (centres unmarked) | 23.7
Cl.Oc1ccccc1Nc1nc(NCc2ccccc2)c2ccccc2n1 | -1.42
COCCCn1c(SCC(=O)Nc2sc3c(c2C#N)CCCC3)nnc1-c1ccncc1 | -49.4

Structure (SMILES) | hERG current change (%, negative = inhibition) at 10uM [%]
Cc1cccc(NS(=O)(=O)c2cccc(C(=O)NCC(C)(C)N3CCOCC3)c2)c1 | 4.99
COc1ccc(-n2c(C)nc3cc(C(=O)N4CCOCC4)ccc32)cc1 | -14.1
O=C(c1ccc(S(=O)(=O)Nc2ccc(F)cc2)cc1)N1CCN(C(=O)c2ccco2)CC1 | -29.4
Cc1c(NC(=O)/C=C/c2cn(-c3ccccc3)nc2-c2ccc(F)cc2)c(=O)n(-c2ccccc2)n1C | 7.47
CC(Nc1nc(N2CCCCC2)nc2ccccc12)c1ccccc1 (centres unmarked) | -63.6
CC(C)CCN1C(=O)c2ccccc2C1C(=O)NCc1cccnc1 (centres unmarked) | -16.1
COc1ccc(-c2[nH]ncc2CNCCc2ncccc2C)cc1F | -41.7
CCOc1ccc(CCNC(=O)COC(=O)c2ccc(C)c([N+](=O)[O-])c2)cc1OCC | -7.57
CCOc1ccc(Nc2nc(N)nc(CN(C)C3CCCCC3)n2)cc1 | -71.5
COC(=O)c1cc2sc(Cl)cc2n1Cc1nc(-c2ccccc2)oc1C | 3.5
CCCC(c1nnnn1CC1CCCO1)N1CCN(c2ccccc2)CC1.Cl (centres unmarked) | -4.74
O=C(Cc1ccccc1[N+](=O)[O-])NCc1ccc(Cl)cc1 | 5.25
COc1cc2c(cc1OC)C(COc1ccccc1OC)N(C(=O)c1ccco1)CC2 (centres unmarked) | -15.6
O=C(c1c(F)cccc1F)N1CCN(CCOc2ccccc2)CC1 | -8.2
COCCNC(=O)/C(C#N)=C/c1c(N2CC(C)OC(C)C2)nc2ccccn2c1=O (centres unmarked) | -0.67
COc1ccc(NCc2nn(CC(=O)c3ccc(Br)cc3)c3[n+]2CCCCC3)cc1.[Br-] | 10.1
O=C(CCC1CCCC1)N1CCC(N2CCN(c3ccccc3)CC2)CC1 | -66.6
Cc1ccc(N2CC(C(=O)Nc3nnc(SCCN4CCOCC4)s3)CC2=O)cc1C (centres unmarked) | 20.7
CCc1c(C(=O)NCCc2cccc(C)c2)[nH]c(C)c1C(C)=O | 12.2
CN1CCc2c(sc3c2C(=O)NC(c2ccccn2)N3)C1 (centres unmarked) | -1.35
N#CCSc1nnc(COc2cccc3ccccc23)n1-c1cccc(Cl)c1 | 8.77
Cc1ccccc1CC1(CO)CCCN(Cc2ccccc2Cl)C1 (centres unmarked) | -25.6

Reference: article PMC4336329 (PLoS ONE, 2015)
